In PubChem BioAssay (NCATS) one finds Potency data, which are given here for 40 compounds.

Inconclusive results are not listed. A call without a number means that no potency is given here. Active and inactive are the calls of the source. The call rests on the fitted dose curve; in most records, active means well fitted inhibition curve with a large enough effect; inconclusive means small, poorly fitted or top-dose-only effect; inactive means no such curve, though single readings can be large or run the other way.
Potency means the concentration at half of the fitted maximal effect.

The assay can be described thus: S16 Schwann cell PMP22 intronic element firefly luciferase assay (AID 624032). Further: nearly all actives have a fitted effect of over 30% in size. As to conditions: S16 rat Schwann cells, PMP22 element FLuc, 24 h; series mostly up to 57.5 µM. The text has this:
Charcot-Marie-Tooth-Association [CMTA]
National Center for Advancing Translational Sciences [NCATS]
Charcot-Marie-Tooth (CMT) disease was first characterized by Jean-Martin Charcot and Pierre Marie in France and, independently, by Howard Henry Tooth in England in 1886. CMT is one of the most common inherited neurological diseases, affecting approximately 1 in 2,500 Americans. […] The most prevalent type of CMT is known as CMT1A and caused by a duplication of the PMP22 gene which leads to over-expression of this protein. PMP22 is a glycosylated intrinsic membrane protein accounting for 2-5% of the myelin protein content, and its over-expression results in demyelination and subsequently axonal loss.
A pair of cellular transcription-based assays was developed in the S16 rat Schwann cell lines (Hai, M., et al., 2002) stably transfected with orthogonal reporters - firefly luciferase (Fluc) and beta-lactamase (beta-Lac) - whose expression is driven by an intronic regulatory element of the PMP22 gene (Jones, E.A., et al., 2011) to recapitulate endogenous expression of PMP22. The current assay employs Fluc to report on PMP22 expression. A comprehensive library of approved drugs, the NCGC Pharmaceutical Collection (Huang, R., et al., 2011), was screened in the cross-validating platform of the orthogonal reporter assays to identify drug modulators inhibitory towards PMP22 expression.
A set of counter-screens was devised to address non-specific activity of the library. An ATP-dependent CellTiter-Glo assay (developed by Promega Corp) was utilized to control cell viability. In addition, biochemical Fluc enzyme assay was performed to assess direct inhibition of the Fluc enzymatic activity.
Hai, M., Muja, N., DeVries, G.H., Quarles, R.H. and Patel, P.I. Comparative analysis of Schwann cell lines as model systems for myelin gene transcription studies. J Neurosci Res, 2002. 69(4): pp 497-508
Huang, R., Southall, N., Wang, Y., Yasgar A., Shinn P., Jadhav, A. , Nguyen, D.-T. and Austin, C.P., The NCGC pharmaceutical collection: a comprehensive resource of clinically approved drugs enabling repurposing and chemical genomics. Sci Transl Med, 2011. 3(80): p. 80ps16.
S16 Schwann cell PMP22 intronic element firefly luciferase assay
The FLuc-expressing S16 cells were seeded in white solid 1536-well plates at between 500-750 cells/4uL in DMEM medium containing 10% FBS, w/o phenol red. After overnight incubation at 37 degree Celsius/5% C02, 23 nL of compounds or DMSO were delivered to each well using a pin tool, followed by 24h-incubation at 37 degree Celsius/5% C02. Then 4 uL ONE-Glo luminescent substrate mix (Promega) was added to each well. Luminescence was measured on a ViewLux plate reader (Perkin Elmer). The % activity was determined by normalizing to the average readings of PTC124 (a positive control) - treated cells relative to DMSO-treated cells (0% Activity). The concentration-effect curves were then classified based on curve quality (r2), response magnitude and degree of measured activity.
With `CC(C)(C)NCC(O)COc1ccc(NC(=O)NC2CCCCC2)cc1` (stereo not given), the Potency result was “inactive”. On to `O=c1cc[nH]c(=S)[nH]1`, for which the Potency entry was “inactive”. For the compound `CCC(=O)Nc1ccc(O)cc1`, the Potency result is “inactive”. Turning to `Cc1cccc(Nc2cc(Cl)nc(SCC(=O)O)n2)c1C`, the Potency result was “inactive”. In the case of `Cc1ccc(C(C)C)cc2c(C)ccc1-2` it was “inactive”.

For the compound `CC(=O)NC(Cc1ccccc1)C(=O)O` (stereo not given), the Potency result was “inactive”. For the compound `NS(=O)(=O)c1cc2c(cc1Cl)NC(CSCc1ccccc1)=NS2(=O)=O`, the Potency result is “inactive”. With `CCN(CC)CCNC(C(=O)OCCC(C)C)c1ccccc1` (stereo not given), the Potency entry was “inactive”. Then `CSc1ccc2c(c1)C(N1CCN(C)CC1)Cc1ccccc1S2` (stereo not given), with 20.3 µM (active); and `CC(=O)CCC(=O)O`, with “inactive”; and `O=S(=O)(O)c1cc(I)c(O)c2ncccc12`, with “inactive”.

In the case of `NC(=O)N/N=C/c1ccc([N+](=O)[O-])o1`, the Potency is 10.2 µM (active).

`NCCNCCNCCNCCN`: the Potency entry was “inactive”. Consider `O=C(O)c1ccccn1`, for which the Potency entry is “inactive”.

Regarding `CC(O)CN(CCN(CC(C)O)CC(C)O)CC(C)O` (stereo not given), the Potency result is “inactive”. On to `CCCCN(CCCC)CCCOC(=O)c1ccc(N)cc1`, for which the Potency entry is “inactive”. On to `COc1ccccc1O`, for which the Potency result is “inactive”. On to `Oc1cccc(O)c1`, for which the Potency entry was “inactive”. On to `CC1(C)[C@@H]2CC[C@@]1(C)C(=O)C2`, for which the Potency is 2.56 µM (active). Turning to `Nc1ccc(S(=O)(=O)Nc2ccccc2)cc1`, the Potency entry was “inactive”. Then `O=C(O)[C@@H]1CSCN1`, with “inactive”.

Turning to `O=C(CCCN1CCN(c2ccccn2)CC1)c1ccc(F)cc1`, the Potency result is “inactive”. For the compound `Cc1c(O)cccc1C(=O)N[C@@H](CSc1ccccc1)[C@H](O)CN1C[C@H]2CCCC[C@H]2C[C@H]1C(=O)NC(C)(C)C`, the Potency is 8.09 µM (active).

For the compound `O=S(=O)(O)NC1CCCCC1`, the Potency entry was “inactive”. As for `CCCCCCCCCCCCOS(=O)(=O)O`, the Potency result is “inactive”.

For `C[C@H]1O[C@@H](n2cc(F)c(=O)[nH]c2=O)[C@H](O)[C@@H]1O`, the Potency result was “inactive”.

Turning to `CN1CCC[C@@H]1Cc1c[nH]c2ccc(CCS(=O)(=O)c3ccccc3)cc12`, the Potency entry is “inactive”. Consider `Cc1cccc(C)c1NC(=O)CN(CC(=O)O)CC(=O)O`, for which the Potency result was “inactive”. As for `C[C@@H]1CN(c2c(F)c(F)c3c(=O)c(C(=O)O)cn(C4CC4)c3c2F)C[C@H](C)N1`, the Potency entry is “inactive”.

As to `CN(C)CCN(Cc1ccccc1)c1ccccn1`, the Potency result was “inactive”. Turning to `Cc1cc(N)c2ccccc2[n+]1CCCCCCCCCC[n+]1c(C)cc(N)c2ccccc21`, the Potency was 3.46 µM (active). For the compound `Cn1cc[nH]c1=S`, the Potency result was “inactive”. Regarding `O=C1c2c(O)cccc2Cc2cccc(O)c21`, the Potency entry is “inactive”.

Take `CC(=O)Nc1ccc(/C=N/NC(N)=S)cc1`: the Potency result is “inactive”.

For the compound `[Cl][In]([Cl])[Cl]`, the Potency result was “inactive”.

In the case of `Nc1ncnc2c1ncn2[C@@H]1O[C@H](CO)[C@@H](O)[C@H]1O`, the Potency result is “inactive”. In the case of `O=c1[nH]c(=O)c2[nH]c(=O)[nH]c2[nH]1`, the Potency entry was “inactive”. As for `N[C@@H](CSCCCO)C(=O)O`, the Potency result was “inactive”.

For the compound `O=C1O[C@H]([C@@H](O)CO)C(O)=C1O`, the Potency entry was “inactive”. Then `O=C(O)c1ccccc1-c1ccc(C(F)(F)F)cc1`, with “inactive”.
